From PubChem BioAssay (NCATS) come the findings set out here.

In assay [1] the test system is Zika virus NS2B-NS3 protease (unlinked complex). The assay can be described thus: Primary screen GU Rhodamine qHTS for Zika virus inhibitors: Unlinked NS2B-NS3 protease assay (AID 1347159). Also: % is scaled to controls: 0 for no effect and ±100 for the full control effect; nearly all actives have a fitted effect of over 60% in size. The settings on record: Recombinant ZIKV NS2B-NS3 protease, Rhodamine110 substrate fluorescence; series mostly up to 107 µM. Put shortly: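 In dose–response format, inhibition of unlinked protease (25 nM) was measured with 1.5 microM bis-peptide Rhodamine110 substrate. Aprotinin served as the intraplate control.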
(In qHTS, concentration-response curves come from the screen itself.)

Assay [2] deals with Zika virus NS2B-NS3 protease (linked construct). Put plainly: Primary screen NINDS Rhodamine qHTS for Zika virus inhibitors (AID 1347160). Also: nearly all actives have a fitted effect of over 55% in size. As to activity change, negative = inhibition: % is scaled to controls: 0 for no effect and ±100 for the full control effect. The note with it: purified NS2B-NS3 protease, Rhodamine110 substrate fluorescence; series mostly up to 57.1 µM. The procedure, abridged: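 Each compound, titrated, sat 15 min with 25 nM linked protease before 1.5 microM Rhodamine110 substrate went in. Fluorescence gain over the next 15 min, in pH 8.0 Tris with Tween 20, gave Hill-fitted curves.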

For assay [3], the target named is Lysine-specific demethylase 5B (Homo sapiens) (UniProt Q9UGL1). Put plainly: Optimization screen for KDM5B Histone Demethylases FDH coupled qHTS against the LOPAC library (AID 1347166). Also: 0% is about no effect. The settings on record: KDM5B demethylation, FDH-coupled NADH fluorescence (FDH is formaldehyde dehydrogenase); series mostly up to 57.5 µM. The procedure, abridged: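 KDM5BDeltaAP (200nM final) in 50mM HEPES pH 7.5, 0.01% Tween-20 was preincubated with compound for 10 min at room temperature. A substrate mix of 12.5uM H3K4Me3, 25uM a-ketoglutarate, ascorbate, Fe2+, NAD+ and formaldehyde dehydrogenase was then added. NADH fluorescence (340/450 nm) was read initially and after 30 min.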

Results filed as inconclusive are left out. Values without a mark were called inactive. Calls of active or inactive are those of the source. Calls follow the shape of the dose curve; as a rule, active = well fitted curve in the direction sought with a large enough effect; inconclusive = small, poorly fitted or top-dose-only effect, or another doubt; inactive = no such curve, though single readings can be large; an effect the other way counts as inactive or inconclusive.

Sequence of Lysine-specific demethylase 5B (Homo sapiens) (Q9UGL1 whole entry, looked up): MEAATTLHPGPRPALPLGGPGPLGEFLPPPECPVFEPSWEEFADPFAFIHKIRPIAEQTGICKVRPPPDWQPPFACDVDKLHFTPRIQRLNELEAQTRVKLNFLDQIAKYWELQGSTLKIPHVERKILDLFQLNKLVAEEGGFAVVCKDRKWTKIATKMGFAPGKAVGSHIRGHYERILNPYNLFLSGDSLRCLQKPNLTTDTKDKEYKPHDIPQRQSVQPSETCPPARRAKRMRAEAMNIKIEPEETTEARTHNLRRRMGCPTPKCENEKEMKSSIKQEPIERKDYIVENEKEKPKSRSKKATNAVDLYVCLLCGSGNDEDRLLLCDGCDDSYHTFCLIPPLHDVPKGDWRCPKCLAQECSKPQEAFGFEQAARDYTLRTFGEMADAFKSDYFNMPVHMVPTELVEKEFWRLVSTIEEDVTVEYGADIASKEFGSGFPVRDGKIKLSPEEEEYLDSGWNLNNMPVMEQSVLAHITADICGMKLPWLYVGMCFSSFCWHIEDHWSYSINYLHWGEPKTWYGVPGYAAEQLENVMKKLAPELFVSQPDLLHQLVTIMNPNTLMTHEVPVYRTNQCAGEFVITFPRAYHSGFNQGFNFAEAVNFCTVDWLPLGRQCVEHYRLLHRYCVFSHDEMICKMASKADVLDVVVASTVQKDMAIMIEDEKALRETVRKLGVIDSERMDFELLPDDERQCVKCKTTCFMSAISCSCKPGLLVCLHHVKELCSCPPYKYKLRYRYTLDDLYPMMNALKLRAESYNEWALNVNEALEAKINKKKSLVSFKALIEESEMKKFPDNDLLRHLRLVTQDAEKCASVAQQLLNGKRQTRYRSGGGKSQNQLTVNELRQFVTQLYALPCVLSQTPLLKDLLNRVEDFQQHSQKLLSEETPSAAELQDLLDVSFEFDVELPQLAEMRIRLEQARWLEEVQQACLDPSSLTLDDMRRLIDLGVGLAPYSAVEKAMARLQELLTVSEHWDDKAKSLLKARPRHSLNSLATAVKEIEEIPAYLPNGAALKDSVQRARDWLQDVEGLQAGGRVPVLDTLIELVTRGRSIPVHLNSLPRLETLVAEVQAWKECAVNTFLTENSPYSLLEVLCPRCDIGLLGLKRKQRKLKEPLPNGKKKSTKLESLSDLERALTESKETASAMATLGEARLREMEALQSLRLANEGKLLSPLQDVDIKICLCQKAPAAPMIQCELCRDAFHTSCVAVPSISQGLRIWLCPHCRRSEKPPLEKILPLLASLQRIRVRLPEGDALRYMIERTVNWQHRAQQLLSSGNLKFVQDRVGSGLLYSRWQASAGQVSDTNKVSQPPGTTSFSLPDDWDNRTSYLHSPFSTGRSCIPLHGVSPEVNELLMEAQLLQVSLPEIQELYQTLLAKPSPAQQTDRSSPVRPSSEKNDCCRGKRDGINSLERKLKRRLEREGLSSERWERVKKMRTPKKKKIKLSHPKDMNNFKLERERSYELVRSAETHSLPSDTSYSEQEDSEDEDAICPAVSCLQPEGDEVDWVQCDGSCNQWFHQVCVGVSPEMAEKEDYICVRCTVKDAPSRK

For `CC1CCC2C(C(=O)O)=CC3C(O)C(C)(C)CC123` (stereo unspecified), the Potency result in assay [1] and in assay [2] was “inactive” in each case.

In the case of `CC1=CC(=O)CC(C)(C)C1(O)CCC(C)O` (stereo unspecified), the Potency result in assay [1] and in assay [2] was “inactive” each time.

On to `CC(C)=CCC[C@](C)(O[C@@H]1O[C@H](CO[C@@H]2OC[C@@H](O)[C@H](O)[C@H]2O)[C@@H](O)[C@H](O)[C@H]1O)[C@H]1CC[C@]2(C)[C@@H]1[C@H](O)C[C@@H]1[C@@]3(C)CC[C@H](O[C@@H]4O[C@H](CO)[C@@H](O)[C@H](O)[C@H]4O[C@@H]4O[C@H](CO)[C@@H](O)[C@H](O)[C@H]4O)C(C)(C)[C@@H]3CC[C@]12C`, for which the Potency entry in assay [1] and in assay [2] was “inactive” each time.

Regarding `C=CC1(C)C=C2C(=O)CC3C(C)(C)CCCC3(C(=O)O)C2(O)CC1` (stereo unspecified), the Potency result in assay [1] and in assay [2] was “inactive” each time.

As for `Cc1nnc(C(C)C)n1C1CC2CCC(C1)N2CCC(NC(=O)C1CCC(F)(F)CC1)c1ccccc1` (stereo unspecified), the Potency result in assay [1] and in assay [2] was “inactive” each time.

Take `C=C1C2=CC(O)C(C)C1(C)CC/C(C)=C/CCC1(C)OC1C2=O` (stereo unspecified): the Potency entry in assay [1] and in assay [2] was “inactive” each time.

Regarding `CCOC(=O)c1c(C)nn(-c2cccc([N+](=O)[O-])c2)c1C`, the Potency entry in assay [1] and in assay [2] was “inactive” throughout.

`C[C@@H]1O[C@@H](O[C@@H]2[C@@H](O)[C@H](O[C@@H]3[C@@H](O)[C@@H](O)[C@H](O[C@H]4[C@H](OC(=O)[C@]56CCC(C)(C)C[C@H]5C5=CCC7[C@@]8(C)C[C@H](O)[C@H](O[C@@H]9O[C@H](C(=O)O)[C@@H](O)[C@H](O)[C@H]9O)[C@@](C)(CO)C8[C@H](O)C[C@@]7(C)[C@]5(C)CC6)OC[C@H](O)[C@@H]4O)O[C@H]3C)OC[C@H]2O)[C@H](O)[C@H](O)[C@H]1O` (stereo partly specified): the activity change, negative = inhibition in assay [1] was 20.7% [at 19.1 µM]. In addition, the outcome in assay [2] is “inactive [at 10.7 µM]”.

As for `N[C@H]1C[C@H]1c1ccc(-c2cccc(O)c2)cc1`, the Potency entry in assay [1] and in assay [2] was “inactive” throughout.

`CC(=O)OCC(=O)O[C@@H]1[C@H]2[C@@H](OC(=O)c3ccccc3)[C@@H](C)C[C@]2(O)[C@H](OC(C)=O)C2(C)[C@H]3CC(C)(C)C(=O)[C@@H]3CC1(OC(C)=O)[C@@H]2OC(C)=O` (stereo partly specified): the Potency entry in assay [1] and in assay [2] was “inactive” throughout.

As for `CN1Cc2c(N)cccc2C(c2ccccc2)C1` (stereo unspecified), the outcome in assay [3] was inactive.
